ATXN2 expr inh – ATXN2 expression inhibition; HEK-293 ATXN2-luciferase reporter, luminescence, 24 h; Potency, µM (top dose mostly 57 µM), for the others: at the highest dose activity change, negative = inhibition, actives largely listed as inhibitors; 0.72% of 360,000 active; also: % is scaled to controls: 0 for no effect and ±100 for the full control effect; nearly all actives have a fitted effect of over 55% in size
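ATXN2-luciferase reporter cells (luciferase flanked by upstream and downstream ATXN2 gene portions) were treated 24 h at 37 °C with compounds at up to 57 uM. SteadyGlo luminescence gave expression; GF-AFC fluorescence gave viability.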
TDP1 cell noCPT – qHTS for Inhibitors of human tyrosyl-DNA phosphodiesterase 1 (TDP1): qHTS in cells in absence of CPT. Potency, µM (top dose mostly 46.2 µM), for the others: at the highest dose activity change, negative = growth inhibition, usual class: inhibitors. AID 686978, 2013. DT40 Tdp1-/- hTDP1 cells, no CPT, ATP luminescence, 48 h. 15% of 420,000 active; also: % is scaled to controls: 0 for no effect and ±100 for the full control effect; nearly all actives have a fitted effect of over 55% in size
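Camptothecin absent (DMSO only). Human TDP1-complemented DT40 knockout cells, 400 cells/well, 37 °C for minimum 48 hr; ATP measured via CellTiter-Glo, 30 min dark incubation, luminescence.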
ATXN viability – cell viability loss in ATXN counter-screen; 0.49% of 400,000 active; S2 cells (HEK-293 line with an ATXN2-luciferase reporter) viability, CellTiter-Fluor protease fluorescence, 24 h; AID 651635; Potency, µM (top dose mostly 56.7 µM), actives largely listed as cytotoxic; also: nearly all actives have a fitted effect of over 40% in size
TGFb inhibitor – TGF-b pathway inhibition; Potency, µM (top dose mostly 46.1 µM), inactives show top-dose activity, negative = inhibition, hits mostly inhibitors; HepG2 CAGA-GFP TGF-b/SMAD3 reporter, GFP fluorescence, 18 h; TGF-beta stimulated, 500 pg/mL final; 1.2% of 410,000 active; also: % is scaled to controls: 0 for no effect and ±100 for the full control effect; nearly all actives have a fitted effect of over 65% in size
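HEPG2 CAGA-GFP, 1000 cells/well; 2 h settle, 37 C; cpd via pin tool; TGF-b 500 pg/mL final; 18 h, 37 C; GFP imaging ex488/em500-530; %Activity normalised to -TGF-b and +DMSO controls; CRC fit, curve class.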
TDP1 cell CPT – DT40-hTDP1 cell growth loss with CPT. chicken DT40 Tdp1-/-;hTDP1 cells + 20 nM CPT, ATP luminescence, 48 h. Potency, µM (highest dose often 46.2 µM), inactives show at the top dose activity change, negative = growth inhibition, hits mostly inhibitors. 12% of 420,000 active. AID 686979; also: % is scaled to controls: 0 for no effect and ±100 for the full control effect; nearly all actives have a fitted effect of over 55% in size
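Cell growth measured by CellTiter-Glo luminescence after a minimum 48 h, 37 C compound exposure with 20 nM CPT in Tdp1-knockout DT40 cells stably expressing hTDP1, seeded 400/well; qHTS titration format.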
HepG2 viability – counter-screen for TGF-b inhibitors: cytotoxicity in HepG2 cells. HepG2 CAGA-GFP viability, ATP luminescence, 18 h. Potency, µM (highest dose often 46.1 µM), inactives show at the highest dose activity change, negative = cytotoxicity, usual class: cytotoxic. 0.76% of 410,000 active
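HepG2 CAGA-GFP cells (1000/well, DMEM with 1% FBS) received compound, then TGF-beta at 500 pg/mL final, and were incubated 18 hours at 37 degrees C. Viability was read by CellTiter-Glo luminescence. Media-only wells were set as complete cell-killing and DMSO as no toxicity.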
Starred values were filed as active, the others as inactive; i = inactive; ? = inconclusive; · = not tested or not shown; [ ] = remark or other dose. Shown are actives, neighbours in structure and some others; about 17% of the full set was active somewhere. Calls follow the shape of the dose curve; as a rule, active = well fitted curve in the direction sought with a large enough effect; inconclusive = small, poorly fitted or top-dose-only effect, or another doubt; inactive = no such curve, though single readings can be large; an effect the other way counts as inactive or inconclusive. Potency is read from the fitted curve at half-maximal effect.

SMILES	ATXN2 expr inh	TDP1 cell noCPT	ATXN viability	TGFb inhibitor	TDP1 cell CPT	HepG2 viability
COC(=O)c1cccc(/C=N/NC(N)=S)c1O	·	0.259µM*	?	?	0.184µM*	-51.3%
COc1cccc(CNC(=O)c2cc(S(=O)(=O)N3CCOCC3)cn2C)c1	8.5%	1.3%	i	-2.6%	20.6µM*	-5.9%
O=C(CC1N=C2c3ccccc3N=C(SCc3ccccc3F)N2C1=O)NCCc1ccccc1 (stereo unspecified)	23.2%	20.6µM*	?	?	20.6µM*	-3.9%
COc1ccc(CC(=O)NCCc2csc(-c3ccc(Cl)cc3)n2)cc1	-19.8%	16.4µM*	i	?	18.4µM*	-6.2%
Nc1c(C(=O)NCCN2CCOCC2)c2nc3ccccc3nc2n1CCc1ccccc1	?	20.6µM*	·	-15.5%	?	-38.4%
CC1=C(C(=O)Nc2ccccc2)C(c2ccncc2)n2nc(SCc3ccccc3Cl)nc2N1 (stereo unspecified)	1.5%	-14.8%	i	-21.9%	-3.0%	-7.1%
CCc1cccc(NC(=O)c2sc3nc[nH]c(=O)c3c2C)c1	·	20.6µM*	·	-0.7%	?	-2.0%
Cn1c(=O)cc(SCC(=O)N2CCCC2)c2ccccc21	-4.7%	-0.1%	?	?	7.1%	0.1%
CCOc1ccc(CCNC(=O)c2ccc(CS(=O)Cc3cccc(Cl)c3)o2)cc1 (stereo unspecified)	-2.2%	14.6µM*	i	?	?	-21.4%
CCCCn1c2ccc(F)cc2c2nnc(NN)nc21	?	?	i	-16.0%	18.4µM*	-19.0%
Cc1noc(C)c1COc1ccc(C(=O)OCC(=O)N2CC3(C)CC2CC(C)(C)C3)cc1 (stereo unspecified)	2.4%	18.4µM*	i	-8.8%	?	-19.4%
N#CCN1CCCC(C(N)=O)C1 (stereo unspecified)	4.3%	13.7%	i	6.0%	8.5%	13.3%
Cc1ccc2c(c1)/C(=N/OS(=O)(=O)c1ccccc1)CCS2	3.0%	-21.1%	i	?	?	3.2%
O=C(COC(=O)c1ccccn1)Nc1ccc2c(c1)OCO2	-18.0%	-5.4%	i	-6.0%	2.1%	-7.8%
CCOC(=O)c1c(C)[nH]c(C)c1C(=O)COC(=O)/C=C/c1ccc(OC)cc1	-12.6%	8.2µM*	?	0.6%	7.31µM*	1.4%
CCc1ccc(N2CCN(C(=O)N3CCOCC3)CC2)cc1	-11.4%	-15.1%	i	6.6%	8.5%	3.1%
O=C(COc1ccc(Br)cc1F)N1CCN(c2ncccn2)CC1	4.3%	?	i	-2.2%	3.8%	5.2%
Clc1ccc2c(N3CCOCC3)ccnc2c1	-23.2%	?	i	-0.2%	-27.1%	1.9%
COc1ccccc1-c1cc(C(F)(F)F)nc(S(=O)(=O)CCCC(=O)Nc2cccnc2Cl)n1	?	4.61µM*	?	?	2.06µM*	1.6%
N#Cc1ccc(C(=O)NCc2ccc3c(c2)CCN3C(=O)c2ccc(F)cc2)cc1	·	23.1µM*	·	2.1%	?	-0.4%
O=C1CCCN1CCCn1cnc2c([nH]c3ccc(F)cc32)c1=O	7.6%	-0.7%	i	1.0%	11.1%	-16.3%
CCOc1ccccc1C(=O)NCc1ccc2c(c1)CCN2C(C)=O	·	1.64µM*	·	1.0%	0.92µM*	1.7%
CCN(CC(=O)NCc1ccc(Cl)cc1)C(=O)c1cc2ccccc2o1	-7.8%	-27.9%	i	-18.6%	0.1%	-35.3%
CC(=C/c1ccccc1)/C=N/n1c(-c2ccncc2)n[nH]c1=S	24.3%	16.4µM*	i	25.1%	?	0.4%
CC1=NN(c2ccccc2)C(=O)C1c1ccccc1 (stereo unspecified)	1.1%	-11.7%	i	-2.5%	2.2%	2.8%
SMILES	ATXN2 expr inh	TDP1 cell noCPT	ATXN viability	TGFb inhibitor	TDP1 cell CPT	HepG2 viability
Cc1ccc(S(=O)(=O)N(C)C[C@@H]2OCc3cnnn3CCCC(=O)N([C@@H](C)CO)C[C@H]2C)cc1	5.7%	-11.3%	i	1.6%	-3.6%	2.7%
COc1ccc(CNc2nc(-c3ccco3)nn2C(=O)c2ccccc2C)cc1	21.6%	-22.4%	i	13.8%	?	-16.1%
CCn1nc(NC(=O)C2CCCO2)c2cc3cccc(C)c3nc21 (stereo unspecified)	5.1%	-7.5%	·	0.0%	2.6%	-20.4%
CCCN1CCN(CCCNC(=O)c2cc3c(Cl)nc4ccccc4c3s2)CC1	?	?	?	?	?	12.6µM*
COc1cccc(Nc2nc(C(C)N)cs2)n1 (stereo unspecified)	?	?	i	9.5%	13µM*	-34.2%
O=C(Nc1ccc2ccccc2n1)c1ccccc1Br	70.4%	-13.5%	i	0.4%	0.5%	-11.0%
Cc1nc(SCCC(=O)O)c2cc(-c3ccccc3)sc2n1	2µM*	?	i	14.2%	-17.6%	-45.8%
Clc1ccc2nc(CSc3nnc(-c4c[nH]c5ccccc45)o3)cn2c1	8.6%	1.4%	i	0.0%	-27.9%	-3.9%
O=S(=O)(NCCc1csc(-c2ccc(C(F)(F)F)cc2)n1)c1ccc2c(c1)OCCO2	-38.9%	14.6µM*	?	?	18.4µM*	-25.1%
CCOC(=O)C1CCN(C(=O)c2sc3ncnc(N4CCC(C)CC4)c3c2C)CC1	-16.8%	?	i	-0.2%	?	-23.2%
C=CCn1c(=O)c2c3c(sc2n2c(Nc4ccc(C(=O)OCC)cc4)nnc12)CCCC3	·	11.6µM*	·	10.1%	13µM*	-12.0%
CN(C)C(CNC(=O)C1CC(=O)N(c2cccc(C(F)(F)F)c2)C1)c1ccccc1 (stereo unspecified)	·	?	i	-7.7%	-18.5%	-8.4%
CO/N=C/C(C#N)=C/c1cc(C(=O)c2ccccc2)cn1C	-20.2%	20.6µM*	i	2.2%	-20.1%	-5.5%
COc1ccc(C(=O)C2CCCN(C3Cc4ccccc4C3)C2)cc1OC (stereo unspecified)	-13.0%	?	i	-12.1%	-13.5%	-34.9%
Fc1ccc(C2=CSC3=NCCN23)cc1	-19.9%[11.3 µM]	-10.5%	i	42.4%	8.5%	14.3%
N#Cc1ccccc1S(=O)(=O)N1CCN(Cc2cccs2)CC1	·	-16.3%	i	-7.1%	-14.5%	0.9%

Bioassay records deposited in PubChem by National Center for Advancing Translational Sciences (NCATS).
